# Measured values taken from PubChem BioAssay AID623868 (Vanderbilt High Throughput Screening Facility, 2012).
# About 760 (36%) of roughly 2,100 compounds were called active. The list is a sample of the results. A number with no mark means an inactive call.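 The calls were made as follows: active = thallium-flux fluorescence traces judged by eye to show enhanced or reduced glutamate response, manual score 1 or -1, so both directions (some results past the limit were not filed as active); inactive = the rest, including fluorescent or raised-baseline compounds.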
# Assay: non-GIRK thallium flux modulation in mGlu8 cells, confirmation, counter-screen for GIRK activator project, cell-based, HEK-293 rmGlu8, no GIRK (AID 623868);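 also: extra codes mark interference with 3 for fluorescent and 4 for baseline rise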
# Details: thallium flux fluorescence, at 10 µM, actives lie on both sides, codes: 1 enhancer, -1 blocker, 0 none, thallium stimulus containing EC20 glutamate
row,Compound,manual score
1,COc1ccc(NC2=NC(=S)N(c3ccccc3C)C23CCCCC3)cc1,1 (active)
2,CS(=O)(=O)c1ccc2nc(NC(=O)C3C4C=CC(C4)C3C(=O)O)sc2c1 (configuration not stated),0
3,Fc1ccccc1NC(=S)NN(Cc1ccccc1)c1ccccc1,0
4,CCOC(=O)c1ccccc1Nc1cn(C(C)=O)c2ccccc12,0
5,COc1ccc(C(=O)Nc2ccc(S(=O)(=O)NCc3ccco3)cc2)cc1OC,-0.5
6,C/C(=N\NC(=O)c1csc(C)c1C)c1ccc(Cl)s1,1 (active)
7,COCCn1c(CN(Cc2ccccc2)Cc2ccccc2)nc2c1c(=O)n(C)c(=O)n2C,0
8,CCN(CC)C(=O)CSc1nnc(NC(=O)CCc2ccccc2)s1,0
9,CCN(CC)C(=O)CN(c1ccc2c(c1)OCO2)S(C)(=O)=O,0
10,COc1cccc(-c2cc(C(=O)NC3CCCC3)no2)c1,0
11,O=C(CSc1nc2ccccc2n1CCc1ccccc1)N1CCOCC1,0
12,Cc1ccc(C)c(NC(=S)NNC(=O)c2csc3c2CCC(C)C3)c1 (configuration not stated),1 (active)
13,CC(=O)Oc1ccc2c(c1)Oc1cc(OC(C)=O)ccc1C21OC(=O)c2ccccc21,3
14,CCn1nc(C(=O)OCC(=O)N2CCc3ccccc32)c2ccccc2c1=O,-1 (active)
15,CCOC(=O)c1ccc(NC(=O)N2CCN(Cc3cccc(F)c3)CC2)cc1,0
16,CCN(CC)CCCN1C(=O)c2oc3ccccc3c(=O)c2C1c1cccs1 (configuration not stated),1 (active)
17,Cc1cc(NC(=O)CSc2nc(C3CC3)nc3sc(C)c(C)c23)no1,1 (active)
18,Oc1oc(-c2cccc3ccccc23)nc1/C=N/c1nccs1,1 (active)
19,COc1ccc(C(=O)NC(=S)N2CCCCC2)cc1,1 (active)
20,CCCCN(C)C1=Nc2cccc3cccc1c23,0
21,O=S(=O)(c1ccccc1)N1CCN(C(=S)Nc2ccc(F)cc2)CC1,0
22,S=c1[nH]nc(CSc2nc3ccccc3s2)n1C1CCCCC1,1 (active)

row,Compound,manual score
1,CCCCc1ccc(NC(=S)Nc2ccc(Cl)c(S(=O)(=O)N(C)C)c2)cc1,0
2,CCN(CC)C(=O)CSc1nc2ccccc2c(=O)n1-c1ccccc1OC,-1 (active)
3,Cc1ccc(C)c(NC(=S)NNC(=O)c2cc3c(s2)CCC(C)C3)c1 (configuration not stated),1 (active)
4,O=C(Nc1ccc2[nH]c(=S)sc2c1)c1ccccc1,1 (active)
5,Cc1[nH]n(-c2ccc(Cl)cc2)c(=O)c1/C=N/c1nnc(-c2ccccc2)s1,1 (active)
6,CC1=C(C(=O)Nc2cccnc2)C(c2ccc3c(c2)OCO3)C2=C(CCCC2=O)N1 (configuration not stated),0
7,CN(C)CCCOc1ccc(C(C)(C)c2ccccc2)cc1,0
8,COC(=O)c1ccc(C)c(NC(=O)CN2C(=O)c3ccccc3S2(=O)=O)c1,0
9,COC(=O)c1cc(=O)n(CCc2ccc(OC)cc2)c(=Nc2ccc(F)c(Cl)c2)s1,0
10,COc1cccc(C(=O)Nc2nc(-c3ccccc3)c(-c3ccccc3)o2)c1,1 (active)
11,CSc1nc2ccccc2cc1/C=C(\C#N)c1cccc(C)c1,0
12,CS(=O)(=O)c1ccc2nc(NC(=O)Nc3ccc(Cl)c(Cl)c3)sc2c1,0
13,CC1(C)Cc2c(ccc3ccccc23)-c2nnc(-c3cccnc3)n21,0
14,Cc1cc(N2CCOCC2)n2nc(C)c(-c3ccccc3)c2n1,0
15,O=c1c(O)c(-c2cccs2)oc2ccccc12,3
16,CC(C)CNC(=S)NC(=O)c1ccc(F)cc1,1 (active)
17,CNc1nc(Cl)nc(NC(C)(C)C)n1,0
18,O=C(NC(=S)N1CCc2ccccc21)c1ccccc1Br,1 (active)
19,CC(Oc1ccc(Cl)cc1)C(=O)N/N=C/c1ccsc1 (configuration not stated),0
20,S=c1[nH]nc(-c2cc3ccccc3o2)n1Cc1ccccc1,1 (active)
21,O=C(Nc1ccc(O)c(-c2nc3ccccc3s2)c1)C1=COCCO1,0
22,COc1cc(OC)cc(C(=O)Nc2nc(-c3ccccc3)c(-c3ccccc3)o2)c1,1 (active)

row,Compound,manual score
1,CCCn1nnc(NC(=O)COc2ccc(C3CCCCC3)cc2)n1,0
2,O=C(COc1ccc(Cl)cc1Cl)Nc1ccccn1,0
3,Nn1c(SC/C=C/c2ccccc2)nnc1-c1ccccn1,0
4,Cc1onc(-c2ccccc2)c1C(=O)NC(=S)Nc1sc2c(c1C#N)CCCC2,1 (active)
5,O=C(Nc1ncc(Br)s1)C(Cc1ccccc1)n1cccc1 (configuration not stated),1 (active)
6,Fc1ccc2nc(-c3ccccc3)nc(SCc3nnc(-c4ccccc4)o3)c2c1,1 (active)
7,CC(C)Cn1c2c(c(O)c(C(=O)Nc3ncccc3O)c1=O)CCCC2,-1 (active)
8,Cc1cc2c(cc1C)C(=O)NC(C)(C)C2,0
9,CC(=O)c1cccc(NC(=O)CCOc2ccccc2)c1,0
10,CCC(C)(C)n1nnnc1C(c1ccccn1)N1CCCCC1 (configuration not stated),0
11,O=C(Nc1nnc(-c2ccc3c(c2)CCCC3)o1)c1ccccc1Cl,1 (active)
12,O=c1c(-c2ccccc2)nc(-c2ccccc2)cn1O,1 (active)
13,O=C(NC(=S)Nc1ccccc1Cl)c1csnn1,1 (active)
14,CCCc1ccc(OCC(=O)NNC(=S)NC(=O)c2ccco2)cc1,1 (active)
15,COc1ccc(C(=O)CC(=O)C(=O)NCCc2cccc(C)c2)cc1,0.5
16,Cc1ccc(C(=O)N/N=C/C2=Cc3ccccc3OC2C)cc1 (configuration not stated),1 (active)
17,O=c1c2ccccc2c(C=NCc2ccccn2)c(O)n1-c1ccccc1,0
18,O=C(CC(O)(C(F)(F)F)C(F)(F)F)Nc1ccc(Cl)c(Cl)c1,0
19,O=C(N/N=C\c1ccc(Cl)s1)c1cccs1,1 (active)
20,CCCN(CCC)CCCNC(=O)c1cc2c(=O)n(C)c3ccccc3c2n1C,0
21,COc1cc(OC)cc(C(=O)NC(=S)NCCc2ccccc2)c1,0
22,COc1cccc(/C=N/n2c(=S)n(C)c3ccccc32)c1OC,0

row,Compound,manual score
1,Cc1ccccc1-c1nc(CN2CCC(C(=O)NCCCN3CC(C)CC(C)C3)CC2)c(C)o1 (configuration not stated),0
2,O=C(NN=c1c(=O)c2ccccc2c1=O)c1ccccc1,1 (active)
3,O=[n+]1c2c(n([O-])c3cc(F)c(N4CCCC4)cc31)CCCC2,3
4,CC(C)c1ccc(-n2cccc2/C=C2/C(=N)N3C=CSC3=NC2=O)cc1,0
5,CCCCCCn1c(=O)[nH]c2nc3cc(N)ccc3nc2c1=O,3
6,Cn1c(=O)c2c(nc3sccn32)n(C)c1=O,0
7,O=C(NC(=S)Nc1ccccc1N1CCCC1)c1ccc([N+](=O)[O-])cc1,1 (active)
8,COc1cc(NC(=O)c2ccc(C)cc2)c(OC)cc1NC(=O)CN1CCCCC1,0
9,C/C(N)=C(/C#N)C(=O)CSc1nc2cc(Cl)ccc2c(=O)n1-c1ccc(C)cc1,1 (active)
10,Cc1sc2ncnc(N(C)Cc3cccs3)c2c1C,-1 (active)
11,CCOc1ccc(N2C(=O)c3ccccc3C2O)cc1 (configuration not stated),0
12,CCCCc1cc(=O)oc2cc(C)cc(O)c12,-0.5
13,Cc1ccn2c(NC3CCCCC3)c(C(C)C)nc2c1,0
14,CCCn1c(=N)n(CCOc2ccc(OC)cc2)c2ccccc21,0
15,CC(=O)C1=C(C)NC(SCC(=O)c2ccc(Cl)cc2Cl)=C(C#N)C1c1ccco1 (configuration not stated),-1 (active)
16,CN(C=O)CP(=O)(O)CCN1CCCC1=O,0
17,Cc1cccc(C(=O)NC(=S)NNC(=O)c2ccc(Cl)cc2)c1,1 (active)
18,CCc1cccc(NC(=O)NC2CCCCC2)c1,-0.5
19,CCOC(=O)Cc1csc(NC(=S)NC(=O)C(C)(C)C)n1,1 (active)
20,CCc1nc(SCc2ccc(F)cc2)[nH]c(=O)c1C#N,3
21,CCOc1[nH]n(-c2ccc(Cl)cc2)c(=O)c1C=Nc1ccc(Cl)cc1,0
22,O=C(NC(=S)Nc1cc(C(F)(F)F)ccc1Cl)c1ccccc1,0

row,Compound,manual score
1,O=C(NC(=S)Nc1ccc(N2CCOCC2)cc1)c1cccc(Cl)c1,1 (active)
2,COc1ccc(-c2cc(C(F)(F)F)c3c(n2)sc2c(O)cc(=O)[nH]c23)c(OC)c1,0
3,O=C(CCc1ccccc1)NNC(=S)NC(=O)c1ccc(Cl)cc1,1 (active)
4,COC(=O)c1ccc(NC(=O)C23CC4CC(C2)CC(n2cncn2)(C4)C3)cc1,0
5,O=C(Nc1ccc(OCC(=O)N2CCC(Cc3ccccc3)CC2)cc1)c1ccco1,0
6,COc1ccc(S(=O)(=O)NCCCCCC(=O)NCCCN2CCOCC2)cc1,0
7,CCCC(=O)NC(c1cccs1)c1cc([N+](=O)[O-])c2cccnc2c1O (configuration not stated),0
8,CC1CCCCC1NC(=S)Nc1ccc(SC(F)F)cc1 (configuration not stated),0
9,Cn1c2ccccc2c2cc(C(=O)NNS(=O)(=O)c3ccc(F)cc3)sc21,0.5
10,CC(C)C(=O)OCC(=O)Nc1ccc(N=Nc2ccccc2)cc1,0
11,O=C(NCc1ccccc1)c1ccc2c(=O)n(CCCN3CCCC3=O)c(=S)[nH]c2c1,0
12,O=C(Nc1nc(-c2cc3ccccc3oc2=O)cs1)c1ccc(Br)o1,0
13,O=C1OC2(CCCCC2)OC(=O)C1=CNc1nc2ccccc2s1,1 (active)
14,O=c1cc(Cn2ccnc2)c2cc3c(cc2o1)CCC3,0
15,C=CCN1CCN(C(c2ccc(Cl)cc2)c2nnnn2CCc2ccc(OC)c(OC)c2)CC1 (configuration not stated),0.5
16,CC(C)(C)C(=O)/C=c1\[nH]c(=O)/c(=C\c2ccc(F)cc2)s1,0.5
17,Oc1[nH]c2ccccc2c1N=Nc1nc2ccccc2s1,1 (active)
18,CCOC(=O)C1=C(C)OC(N)=C(C#N)C1c1cncc(-c2ccc(F)cc2)c1 (configuration not stated),0
19,Cc1ccc(-n2[nH]c(C)c(C=Nc3cc(C)ccn3)c2=O)cc1,1 (active)
